Our source for the growth inhibition values is PubChem BioAssay (NCI).

A short description of assay [1]: NCI Yeast Anticancer Drug Screen. Data for the rad50 strain (AID 155).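 Note: 0% = growth of vehicle-only cultures of the same strain.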 The following applies: S. cerevisiae rad50 strain growth inhibition; at 50.0 µM; active compounds read high. The method, boiled down:
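DNA repair mutant yeast, compound exposure, growth read-out; inhibition is taken relative to vehicle.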

A short description of assay [2]: NCI Yeast Anticancer Drug Screen. Data for the mec2-1 strain (AID 157). As to conditions: S. cerevisiae mec2-1 strain, at 50.0 µM, active compounds read high. The method, boiled down: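 Mutant yeast (mec2-1) grown with compound; growth inhibition relative to vehicle control reported.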
The nature of assay [3]: NCI Yeast Anticancer Drug Screen. Data for the sgs1 mgt1 strain (AID 161).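 Note: 0% = growth of cultures given vehicle only.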 The following applies: S. cerevisiae sgs1 mgt1 strain, at 50.0 µM, active compounds read high. In short, it runs like this: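 Yeast cells carrying a defined DNA-repair defect were exposed to test compounds. Growth inhibition was measured relative to vehicle-treated controls.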
The nature of assay [4]: NCI Yeast Anticancer Drug Screen. Data for the cln2 rad14 strain (AID 165).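 Note: 0% = growth equal to vehicle treated cultures.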 The following applies: S. cerevisiae cln2 rad14 strain, at 50.0 µM, active compounds read high. In short, it runs like this: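 Readout is yeast growth inhibition versus vehicle-treated controls, using a strain with cln2 and rad14 alterations exposed to compound.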
Assay [5] in a line: NCI Yeast Anticancer Drug Screen. Data for the bub3 strain (AID 167). As to conditions: S. cerevisiae bub3 mutant strain, at 50.0 µM, active compounds read high. The method, boiled down:
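In this screen, a yeast mutant lacking normal mitotic checkpoint function is challenged with compound. Relative growth versus vehicle gives the inhibition value.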

A short description of assay [6]: NCI Yeast Anticancer Drug Screen. Data for the mlh1 rad18 strain (AID 175). As to conditions: S. cerevisiae mlh1 rad18 strain growth inhibition; at 50.0 µM; active compounds read high. The method, boiled down: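 Genetically defined yeast (DNA repair-deficient) exposed to compounds; growth inhibition determined relative to vehicle.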

Structures are written as SMILES. The panel holds about 79,000 compounds, 15% with a hit somewhere; the sample as a whole holds those more often. A number with no mark means an inactive call. Calls of active or inactive are those of the source. Cut-off read from the data, not from the text of the source: active = growth inhibition above about 70%; inactive = the rest.

Consider `[O-][N+](CCO)(CCO)Cc1ccccc1`, for which the growth inhibition in assay [1] is 14.1%; in assay [2] it was 1.05%; in assay [3], 19.8%; in assay [4], 6.2%; in assay [5], 9.65%; in assay [6], 26.6%.
With `O=C(Nc1ccccc1Cl)Nc1cccc2ccccc12`, the growth inhibition in assay [1] is 15.2%; in assay [2], 1.3%; in assay [3], 17.8%; in assay [4], -1.6%; in assay [5], 4.55%; in assay [6] it was 8.65%.
`CC(C)(C)C1=CC(=C(c2ccc(-c3c4nc(c(-c5ccc(C(=C6C=C(C(C)(C)C)C(=O)C(C(C)(C)C)=C6)c6cc(C(C)(C)C)c(O)c(C(C)(C)C)c6)cc5)c5ccc([nH]5)c(-c5ccc(C(=C6C=C(C(C)(C)C)C(=O)C(C(C)(C)C)=C6)c6cc(C(C)(C)C)c(O)c(C(C)(C)C)c6)cc5)c5nc(c(-c6ccc(C(=C7C=C(C(C)(C)C)C(=O)C(C(C)(C)C)=C7)c7cc(C(C)(C)C)c(O)c(C(C)(C)C)c7)cc6)c6ccc3[nH]6)C=C5)C=C4)cc2)c2cc(C(C)(C)C)c(O)c(C(C)(C)C)c2)C=C(C(C)(C)C)C1=O`: the growth inhibition in assay [1] was 4.7%; in assay [2], 2.6%; in assay [3], -1.75%; in assay [4], -38.6%; in assay [5], -3.9%; in assay [6], 14.4%.
For `CN1C=CC=CC1=C1C(=O)c2ccccc2C1=O`, the growth inhibition was 26.8% in assay [1]; 12.6% in assay [2]; 17.2% in assay [3]; 35.6% in assay [4]; -2.1% in assay [5]; 23.2% in assay [6].
Consider `CCOC(=O)C1=C(Nc2cccc3ccccc23)OC/C1=N\NC(=O)c1ccccc1O`, for which the growth inhibition in assay [1] was 24.2%; in assay [2], 28.6%; in assay [3], 20.3%; in assay [4], 14.8%; in assay [5], 27.8%; in assay [6] it was 12.8%.
Regarding `O=C(CN1CCN(c2ccccc2)CC1)N1CCc2c([nH]c3ccccc23)C1c1cccnc1` (stereo not given), the growth inhibition in assay [1] was 2.45%; in assay [2], -19.8%; in assay [3], -19.6%; in assay [4], 28.6%; in assay [5], 4.35%; in assay [6], -21.6%.
With `Nc1c2ccccc2nc2nccnc12`, the growth inhibition in assay [1] is 3.6%; in assay [2], 2.65%; in assay [3] it was 5.95%; in assay [4], 16.9%; in assay [5], -3%; in assay [6], 30.4%.
On to `Cc1ccc(C)c2c1C1CCCCC3(OCCCO3)C21O` (stereo not given), for which the growth inhibition in assay [1] was -4.2%; in assay [2] it was -6.3%; in assay [3], -44.2%; in assay [4], -6.9%; in assay [5] it was -24.2%; in assay [6] it was -0.85%.
Regarding `COc1ccc(C2=C(OC(=O)N(C)C)c3cccn3-c3cc(Cl)ccc3S2)cc1`, the growth inhibition was -7.3% in assay [1]; 2% in assay [2]; 1.7% in assay [3]; -1.85% in assay [4]; -0.1% in assay [5]; -5.95% in assay [6].
`O=C1CC(=C=Nc2ccccc2)C(=O)N1c1ccccc1`: the growth inhibition in assay [1] is 3.6%; in assay [2] it was 3.85%; in assay [3], 1.7%; in assay [4] it was -33.5%; in assay [5], -2.2%; in assay [6] it was 19.8%.
With `CCCCCCCc1ccc(N=Cc2ccc(OCCC)cc2)cc1`, the growth inhibition was 98.8% (active) in assay [1]; 99.3% (active) in assay [2]; 98.9% (active) in assay [3]; 99% (active) in assay [4]; 97.7% (active) in assay [5]; 99.2% (active) in assay [6].
Take `CC(C)(CO)CN1CCCC1`: the growth inhibition in assay [1] was 10.3%; in assay [2] it was -25.9%; in assay [3], -4.05%; in assay [4] it was 1.3%; in assay [5], 3%; in assay [6], 0.8%.
Consider `CCC(/C=C/C(C)C1CCC2C3CC=C4CC(OC(=O)Nc5ccccc5)CCC4(C)C3CCC12C)C(C)C` (stereo not given), for which the growth inhibition was -6.65% in assay [1]; 2.1% in assay [2]; -4.9% in assay [3]; 77.2% (active) in assay [4]; 5.55% in assay [5]; 57.5% in assay [6].
As to `CN(Cc1ccccc1)c1ccccn1`, the growth inhibition in assay [1] is -12.9%; in assay [2] it was -21.8%; in assay [3] it was -18.9%; in assay [4], -2.05%; in assay [5] it was -12.7%; in assay [6] it was 8.85%.
Take `O=C(c1cccs1)c1ccc2ccccc2c1C(=O)O`: the growth inhibition in assay [1] is -6.95%; in assay [2], -11%; in assay [3] it was -0.85%; in assay [4], 3.9%; in assay [5] it was 58.5%; in assay [6], 4.7%.
With `S=c1nc(NCc2ccccc2)[nH]c2[nH]ncc12`, the growth inhibition in assay [1] was -6.55%; in assay [2] it was -17.2%; in assay [3], -1.6%; in assay [4], -17.2%; in assay [5] it was -21%; in assay [6], -2.55%.
On to `CC(=O)Nc1c(Cl)c(Cl)c2c(c1Cl)Cc1cc([N+](=O)[O-])ccc1-2`, for which the growth inhibition in assay [1] is 9.2%; in assay [2], -12.8%; in assay [3] it was 7.6%; in assay [4] it was -9.1%; in assay [5], 3.15%; in assay [6], 2.1%.
As to `O=C(Nc1ccccc1CCl)Nc1ccccc1CCl`, the growth inhibition in assay [1] is -30.9%; in assay [2], -26.4%; in assay [3], -15.8%; in assay [4], 0.7%; in assay [5], -23.2%; in assay [6], -28.8%.
For `CCN(CCC#N)C(=S)Nc1ccc(C)c(C)c1`, the growth inhibition in assay [1] was -9%; in assay [2], -8.55%; in assay [3] it was 0%; in assay [4], 1%; in assay [5], -8.6%; in assay [6], 0.1%.
In the case of `COc1cc(Nc2nc3ccc(C(F)(F)F)cc3nc2-c2ccccc2)cc(OC)c1OC`, the growth inhibition in assay [1] is 0.05%; in assay [2] it was 4.2%; in assay [3] it was -36%; in assay [4] it was -12.2%; in assay [5] it was -9.3%; in assay [6], -22.9%.
